Test results as given in PubChem BioAssay (NCI).
Compounds without any hit were thinned out: in the full panel of roughly 83,000, 20% have a hit.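 Plates (96-well) were seeded with cells, treated with compound at one concentration, and incubated for 48 hours before percent growth was determined.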 Unmarked numbers belong to inactive results. Activity calls are given as the source filed them. Rule for the calls: active = growth percent below 10; inactive = the rest.

tested on: SF-539 CNS; experiment: NCI-60 one-dose screen, 48 h (100 = growth as untreated, 0 = no growth, -100 = all killed); settings: 10 µM

| SMILES | growth |
| --- | --- |
| Cc1ccc(C(=O)NCCCNc2nc(Nc3ccc(N4CCN(C)CC4)cc3)nc3ccsc23)cc1 | -89.9% (active) |
| O=C(c1ccc(-n2c(=O)[nH]c3ccccc3c2=O)cc1)N1CCOCC1 | 93.8% |
| O=S(=O)(c1ccc(Cl)cc1)c1nc(-c2ccccc2)oc1S(=O)(=O)c1ccc(Cl)cc1 | 84.8% |
| Cc1ccc(C(C)C)cc1NC(=O)c1ccccc1N(C)C | 96.9% |
| COc1ccc2[nH]c(O)c(N=NC(=O)COc3ccc(NC(=O)Nc4ccc(Cl)c(Cl)c4)cc3)c2c1 | -97.5% (active) |
| COc1cccc(-c2nn(-c3ccccc3)cc2-c2ccnc(NCCCNC(=O)Nc3ccc(F)cc3)c2)c1 | -29.9% (active) |
| CN1CCN(c2ccc(Nc3nc(NCCCNC(=O)c4ccc(F)cc4)c4sccc4n3)cc2)CC1 | -90% (active) |
| CC1(C)CC[C@]2(C(=O)Nc3ccccc3)CC[C@]3(C)C(=CC[C@@H]4[C@@]5(C)CC[C@H](N)C(C)(C)[C@@H]5CC[C@]43C)[C@H]2C1 | 87.8% |
| C[C@H]1[C@H](C)CC[C@]2(COC(=O)CCC(=O)NCC#CCN3CCNCC3)CC[C@]3(C)C(=CC[C@@H]4[C@@]5(C)CCCNC(C)(C)[C@@H]5CC[C@]43C)[C@H]12 | 41.9% |
| O=C(Nc1ccncc1)c1ccc(-n2c(=O)[nH]c3ccccc3c2=O)cc1 | 98.8% |
| Cc1ccc(C(C)C)cc1NC(=O)c1ccccc1O | 49.5% |
| CCCS(=O)(=O)c1oc(-c2ccc(F)cc2)nc1S(=O)(=O)c1ccc(F)cc1 | -94.2% (active) |
